# PubChem BioAssay
# Inconclusive results are not listed. For some of these results: Results with a measured potency or affinity are listed apart. The source made the active and inactive calls.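 Rule for the calls, unless noted: active = luciferase signal above three times the same-plate solvent-only control wells; inactive = the rest.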
# How the values were obtained:
# [1] = differential killing of epithelial or mesenchymal cells, primary screen, imaging, PC-3E GFP, TEM4-18 mCherry, co-culture (AID 1345086;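 active = compounds killing one labelled cell type while sparing the other, by normalised counts and ratio limits, not self-fluorescent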;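 for all read-outs here: cells exposed to compound for 72 h before imaging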;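 for red/green cell ratio (normalised): normalised mesenchymal count divided by normalised epithelial count so high means epithelial killing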); conditions: imaging cell counts, at 1 µM; for red/green cell ratio (normalised): actives lie on both sides, counts scaled to control wells, 1 = unselective
# [2] = target: Mitogen-activated protein kinase 7 (Homo sapiens) (UniProt Q13164); test: ERK5 transactivation activators in reporter cells, primary screen, cell-based, HTS (AID 1508626); conditions: HeLa Gal4-ERK5 transactivation, 18 h, at 5 µM, stronger effect = higher value;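 note: luciferase driven by Gal4-ERK5 fusion binding five Gal4 sites before minimal TATA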
# Mitogen-activated protein kinase 7 (Homo sapiens), sequence (Q13164 whole entry, looked up, the tested form may be a part): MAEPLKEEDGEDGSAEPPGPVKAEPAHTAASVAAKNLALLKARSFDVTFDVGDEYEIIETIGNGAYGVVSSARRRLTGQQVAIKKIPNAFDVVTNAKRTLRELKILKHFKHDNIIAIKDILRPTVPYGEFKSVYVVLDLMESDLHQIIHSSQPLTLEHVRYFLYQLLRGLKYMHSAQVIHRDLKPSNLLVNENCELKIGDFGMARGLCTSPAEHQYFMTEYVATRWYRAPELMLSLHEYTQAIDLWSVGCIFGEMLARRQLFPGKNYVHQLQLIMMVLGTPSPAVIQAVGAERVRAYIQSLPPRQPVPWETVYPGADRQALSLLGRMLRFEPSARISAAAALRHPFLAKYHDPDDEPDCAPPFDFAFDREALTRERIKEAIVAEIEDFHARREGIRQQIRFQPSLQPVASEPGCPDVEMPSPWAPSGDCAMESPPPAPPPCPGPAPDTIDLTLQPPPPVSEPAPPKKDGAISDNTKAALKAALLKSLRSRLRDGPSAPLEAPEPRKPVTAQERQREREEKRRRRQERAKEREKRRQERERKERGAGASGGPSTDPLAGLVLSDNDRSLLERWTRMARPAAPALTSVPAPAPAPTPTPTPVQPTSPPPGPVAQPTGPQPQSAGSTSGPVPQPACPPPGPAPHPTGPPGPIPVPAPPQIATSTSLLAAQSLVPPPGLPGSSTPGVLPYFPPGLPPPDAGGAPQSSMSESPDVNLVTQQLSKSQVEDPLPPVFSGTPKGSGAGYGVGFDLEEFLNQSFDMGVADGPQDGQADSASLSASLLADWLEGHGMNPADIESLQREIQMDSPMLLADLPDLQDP
# [3] = mitochondrial permeability transition inhibitors (AID 1580; call rule not given here); conditions: isolated mitochondria, permeability transition inhibition
# [4] = polyglutamine-triggered caspase-3 activation inhibitors, cell-based (AID 1583); conditions: polyglutamine-induced caspase-3 activation, cell assay; stronger effect = higher value;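 tested at 10 µM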
# [5] = suppressors of polyQ aggregation in yeast, 75Q-TubU reporter (AID 1593); conditions: Yeast 75Q polyglutamine aggregation reporter
# [6] = rescue of polyQ-huntingtin neuronal dysfunction in worms, whole organism, C. elegans mechanosensory neurons, N-terminal huntingtin (AID 1599); conditions: touch response, stronger effect = higher value
# [7] = inhibitors of mitochondrial cytochrome c release, biochemical, purified mitochondria (AID 1603); conditions: stronger effect = lower value;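 note: mouse liver mitochondria challenged with calcium chloride; signal normalized to the plate average as 100%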
# [8] = inhibitors of polyQ protein aggregation (AID 1604); conditions: polyglutamine-induced protein aggregation inhibition assay; stronger effect = higher value; tested at 2.5 µM
# [9] = enhancers of glutamate uptake in motor neurons, MN-1 cell line (AID 1612); conditions: MN-1 motor neuron cells, stronger effect = higher value;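 note: tested at 1 µM final; 0% = mean of DMSO vehicle wells on each plate; positive means more glutamate uptake than control and negative means less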
# [10] = suppressors of polyglutamine aggregation in yeast, 75Q-TubH (AID 1616); conditions: S. cerevisiae 75Q-TubH polyglutamine aggregation suppression; stronger effect = higher value
# [11] = liver-stage malaria parasite growth inhibition, primary screen, cell-based, HepG2, luciferase luminescence, HepG2 viability (AID 624349; in the data active = parasite load remaining mostly below about 12%, no sharp cut-off; inactive = mostly above about 10%;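 note: 100% = mean of DMSO negative control wells on the same plate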); conditions: P. berghei liver stage in HepG2, luciferase luminescence, concentration not given here; parasite load remaining: stronger effect = lower value; viability: measured here: HepG2 viability without parasites
# [12] = reducers of polyQ inclusions in PC12 cells, cell-based, NGF-treated PC12, GFPQ80 (AID 1614); conditions: PC12 NGF-treated GFP-polyQ80 inclusion reduction;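 note: lower means fewer inclusions and 0 means no inclusions at all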
# [13] = measured here: epithelial PC-3E GFP cell survival
# [14] = measured here: mesenchymal TEM4-18 mCherry cell survival
compound,measurement,setting,value
COc1ccc([C@@H](C)C(=O)c2ccc(O)cc2O)cc1,red/green cell ratio (normalised),[1],1.1 (inactive)
same,normalised cell number,[1]; [13],0.96
same,normalised cell number,[1]; [14],1.05
same,luciferase signal,[2],20 AU (inactive)
C=CCCCCCCCCCCCc1ccco1,red/green cell ratio (normalised),[1],1.12 (inactive)
same,normalised cell number,[1]; [13],0.9
same,normalised cell number,[1]; [14],1.01
same,luciferase signal,[2],112 AU (inactive)
O=C(O)/C=C/C=C/c1ccccc1,red/green cell ratio (normalised),[1],1.01 (inactive)
same,normalised cell number,[1]; [13],0.93
same,normalised cell number,[1]; [14],0.93
same,luciferase signal,[2],64 AU (inactive)
CC1=CC(=O)C2C(C)(C)CCC[C@]2(C)[C@@]1(O)CCc1ccoc1 (stereo partly drawn),red/green cell ratio (normalised),[1],1.02 (inactive)
same,normalised cell number,[1]; [13],0.94
same,normalised cell number,[1]; [14],0.96
same,luciferase signal,[2],128 AU (inactive)
C[C@@H]1O[C@@H](O[C@H]2[C@H](Oc3cc(O)c4c(=O)cc(-c5ccc(O)cc5)oc4c3)O[C@H](CO)[C@@H](O)[C@@H]2O)[C@H](O)[C@H](O)[C@H]1O,red/green cell ratio (normalised),[1],1.02 (inactive)
same,normalised cell number,[1]; [13],0.87
same,normalised cell number,[1]; [14],0.89
same,luciferase signal,[2],56 AU (inactive)
COc1cc2c(cc1OC)-c1c(oc3cc(O)cc(O)c3c1=O)CO2,red/green cell ratio (normalised),[1],1.08 (inactive)
same,normalised cell number,[1]; [13],1.02
same,normalised cell number,[1]; [14],1.09
same,luciferase signal,[2],16 AU (inactive)
COc1ccc(-c2coc3c(O)c(O)c(OC)cc3c2=O)cc1,red/green cell ratio (normalised),[1],0.97 (inactive)
same,normalised cell number,[1]; [13],1.12
same,normalised cell number,[1]; [14],1.09
same,luciferase signal,[2],88 AU (inactive)
O=C(O)c1cc(=O)c(O)c2c(O)c(O)c(O)cc2c1,red/green cell ratio (normalised),[1],0.85 (inactive)
same,normalised cell number,[1]; [13],1.11
same,normalised cell number,[1]; [14],0.94
same,luciferase signal,[2],100 AU (inactive)
O=C(/C=C/c1ccc(O)cc1)c1ccccc1O,red/green cell ratio (normalised),[1],0.93 (inactive)
same,normalised cell number,[1]; [13],1.02
same,normalised cell number,[1]; [14],0.94
same,luciferase signal,[2],96 AU (inactive)
COc1ccc(-c2cc(=O)c3c(O)cc(OC)c(OC)c3o2)c(OC)c1,red/green cell ratio (normalised),[1],1.02 (inactive)
same,normalised cell number,[1]; [13],0.97
same,normalised cell number,[1]; [14],0.99
same,luciferase signal,[2],108 AU (inactive)
CC[C@@H](C(=O)[C@@H](C)[C@@H](O)[C@H](C)[C@@H]1O[C@@H]([C@@H](CC)C(=O)O)CC[C@@H]1C)[C@H]1OC2(C=C[C@@H](O)[C@]3(CC[C@@](C)([C@H]4CC[C@](O)(CC)[C@H](C)O4)O3)O2)[C@H](C)C[C@@H]1C (stereo partly drawn),EC50,[3],100 nM (active)
same,inhibition,[4],40.3%
same,score,[5],0.53
same,rescue above control,[6],-3.48
same,cytochrome c release ratio,[7],1.06
same,inhibition of aggregation,[8],61.1%
same,glutamate uptake change,[9],-41.6%
same,aggregation suppression score,[10],0.25
same,parasite load remaining,[11],-5.04% (inactive)
same,viability,[11],82%
NC(Cc1ccc(F)cc1)C(=O)O (stereo not drawn),inhibition,[4],10.4%
same,score,[5],1.23
same,rescue above control,[6],3.95
same,cytochrome c release ratio,[7],0.78
same,inhibition of aggregation,[8],75%
same,glutamate uptake change,[9],15.5%
same,inclusion score,[12],2
same,aggregation suppression score,[10],1.47
